Assay outcomes (PubChem BioAssay)
An excerpt weighted towards active compounds, which were near 3.2% of everything screened.
GDH-TPI inh = GDH-TPI coupling enzyme inhibitors, primary screen, artefact control for M. tuberculosis FBA inhibitor project, biochemical, absorbance, full deck. 360,000 tested, 1.2% active. GDH-TPI coupled enzyme counterscreen, NADH absorbance. inhibition, % at 4.8 µM; in the data active means inhibition above about 30%;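 further: 0% = DMSO wells and 100% = wells lacking the enzyme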
TcdB GH inh = TcdB glycohydrolase inhibitors, primary screen, biochemical, single point, plate reader; TcdB glycohydrolase enzymatic assay; inhibition, % at 9.99 µM; Toxin B (Clostridioides difficile), P18177; 350,000 tested, 0.24% active; in the data active means inhibition above about 10%
Yp Topo-I inh = Yersinia pestis topoisomerase I inhibitors, primary screen, biochemical, cleavage product accumulation, plate reader, single point | DNA topoisomerase I (Yersinia pestis CO92) | Y. pestis Topo-I cleavage product accumulation | activity, % at 10 µM | 360,000 tested, 0.064% active | AID 504884, 2011; in the data active means activity above about 50%, passing the limit was not always enough
FBA Mtb inh = Mtb FBA enzyme inhibitors, primary screen, biochemical, fluorescence, strain H37Rv | 360,000 tested, 2.3% active | AID 588726, 2011 | inhibition, % at 1 µM | purified M. tuberculosis FBA, fluorescence read-out; in the data active means inhibition above about 27%;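 further: 0% = vehicle and 100% = reference inhibitor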
PrPC TRFRET = inhibitors of human cell surface prion protein PrPC, primary screen, cell-based, TR-FRET | Major prion protein (Homo sapiens), P04156 | TR-FRET read-out | inhibition, % at 13.8 µM | 370,000 tested, 0.43% active | AID 720596, 2013; in the data active means inhibition above about 24%; further: 0% = median of the test wells and 100% = reference compound wells
PrPC confirm = confirmation of inhibitors of cell surface human prion protein, confirmation, cell-based, TR-FRET. inhibition, % at 13.8 µM. shares compounds with PrPC TRFRET. cell surface PrPC level. AID 743200, 2013. 1,500 tested, 65% active; in the data active means inhibition above about 25%
LD9 cytotox = cytotoxicity in LD9 cells, cytotoxicity control for cell surface PrPc inhibitor project, cell-based, luminescence, high throughput; shares compounds with PrPC TRFRET; luminescence viability; inhibition, % at 13.8 µM; 1,500 tested, 29% active; AID 743201, 2013; in the data active means inhibition above about 9.5%
Starred values were filed as active, the others as inactive; . = not tested or not shown; ! = not confirmed by another sample.

SMILES	GDH-TPI inh	TcdB GH inh	Yp Topo-I inh	FBA Mtb inh	PrPC TRFRET	PrPC confirm	LD9 cytotox
Cc1cc(NC(=O)CCC(=O)N(c2ccccc2)C(C(=O)NC2CCCC2)c2ccccc2)no1 (configuration not stated)	-6	.	19	6	35*	52*	-3
C[C@H](CO)N1C[C@H](C)[C@@H](CN(C)Cc2ccc(-c3ccccc3)cc2)Oc2ccc(NC(=O)CCN3CCOCC3)cc2CC1=O	.	0	.	.	.	.	.
C[C@@H]1CN([C@H](C)CO)C(=O)c2cc(NC(=O)Nc3cccc4ccccc34)ccc2O[C@@H]1CN(C)S(=O)(=O)c1ccc(Cl)cc1	.	0	.	.	.	.	.
CO[C@@H](CN(C)S(=O)(=O)c1cn(C)cn1)[C@H](C)CN(C(=O)Nc1ccc(F)cc1)[C@H](C)CO	.	0	.	.	.	.	.
COc1ccc(/C=N/NC(=O)c2cc(-c3ccccc3)nc3ccccc23)cc1O	21	-1	-14	-3	1	.	.
O=C(Cc1ccccc1)OCn1nnc2ccccc2c1=O	-1	1	4	3	37*	6	0
N#C/C(=C(/O)C(Cl)c1ccccc1)c1nc2ccccc2s1 (configuration not stated)	14	.	0	3	43*	38*	-2
O=c1[nH]c(=S)[nH]c2nc(-c3ccccc3)cnc12	16	2	2	2	-37	.	.
C[C@@H]1CCCCO[C@H](CN(C)C(=O)CCC(F)(F)F)[C@@H](C)CN([C@@H](C)CO)C(=O)c2cc(NS(=O)(=O)c3ccccc3)ccc2O1	.	1	.	.	.	.	.
Cc1cc2ccccc2n1CCNC(=O)Cc1cccc2ccccc12	0	3	21	2	41*	20	-1
CN1[C@@H]2c3ccc(-c4ccccc4)c(=O)n3C[C@H]1[C@H](CO)[C@H]2C(=O)Nc1nccs1	.	0	.	.	.	.	.
CCOC(=O)c1sc(=S)n(-c2ccc(OC)cc2)c1N	11	2	-8	0	-38	.	.
NC(N)=N/N=C/c1cn(-c2ccccc2)nc1-c1cccs1	-5	5	-34	2	27*	3	60*
Cc1ccc(NS(=O)(=O)c2ccc(Cl)c(C(=O)Nc3ccccc3-c3nc4ccccc4[nH]3)c2)cc1C	28	.	0	14	26*	17	-3
Fc1ccccc1COc1ccc(Br)cc1CNCc1ccncc1	7	.	28	-3	25*	23	17*
CCOc1ccc(/C=N/NC(=O)c2cc(-c3ccccc3)nc3ccccc23)cc1O	15	2	-9	0	-1	.	.
CCCCCCSc1ccc(-c2nc3ccc(Cl)cn3c2NCCCC)cc1OC	-3	-1	18	4	33*!	9	0
O=C(c1cccc(F)c1)N1CCCCN2[C@@H](CO)[C@@H](c3ccc(C#CC4(O)CCCC4)cc3)[C@@H]2C1	.	-1	.	.	.	.	.
COc1cccc2sc3cc(NCc4ccc(C)o4)ccc3c(=O)c12	15	1	34	26	37*	83*	3
O=C(NCc1ccc(F)cc1)c1cnc2sccn2c1=O	27	1	0	9	14	.	.
Cc1n[nH]c(=S)c2nn(-c3ccccc3F)c(C)c12	23	.	1	2	46*	68*	3
COc1ccc(-c2cnc(SCC(=O)Nc3ccc4c(c3)OCO4)n2Cc2ccco2)cc1	5	.	31	3	25*	19	9.3*
Cc1noc(C)c1NC(=O)N(C)C[C@@H]1OCCCC[C@@H](C)Oc2ccc(NC(=O)Nc3cccc4ccccc34)cc2C(=O)N([C@@H](C)CO)C[C@@H]1C	.	-1	.	.	.	.	.
CO[C@H]([C@H](C)/C=C/N(C)C=O)[C@@H](C)C(=O)CC[C@H](C)[C@H](O)[C@H](C)[C@H]1OC(=O)/C=C/C(C)=C/C[C@H](O)C[C@@H]2C=CC[C@@H](C[C@H](OC)C(C)(O)[C@@H](OC)C[C@@H](OC)[C@@H]1C)O2 (some centres not stated)	.	.	.	.	47*	42*	25*
CCC1(c2ccccc2)NC(=O)N(CC(=O)Nc2ccc3c(c2)OCO3)C1=O (configuration not stated)	-4	2	5	-2	.	.	.
